Results: PubChem BioAssay (NCI)
Compounds without any hit were thinned out: in the full panel of roughly 79,000, 15% have a hit. Active and inactive are the calls of the source. Rule as the data show it: active = growth inhibition above about 70%; inactive = the rest.

Assay: NCI Yeast Anticancer Drug Screen. Data for the rad50 strain (AID 155);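 also: 0% = growth of vehicle-only cultures of the same strain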
Settings: S. cerevisiae rad50 strain growth inhibition, active compounds read high
Experimental: Growth inhibition of yeast strains with defined genetic alterations is measured as a screen for potential anti-cancer activity. Selected strains with alterations in DNA damage repair or cell cycle control were exposed to compounds and growth inhibition was measured relative to vehicle treated controls. The strain used in this assay is rad50

[1] = at 5.0 µM (retest, dose inferred, filed as 0.5)
[2] = at 50.0 µM (retest, dose inferred, filed as 5.0)

Measured: growth inhibition

CCC/C(Cl)=N\OC(=O)Nc1ccc(Br)cc1
active: at 11.0 µM 86% | at 33.0 µM 97% | [2] 99% | at 50.0 µM 88.2% | at 100.0 µM 98%
inactive: at 1.2 µM 32% | at 3.7 µM 40% | [1] 9%

CCCCOC(=O)N[C@H]1CCc2cc(OC)c(OC)c(OC)c2-c2ccc(SC)c(=O)cc21
active: at 50.0 µM 82.5% | at 100.0 µM 81%
inactive: at 1.2 µM 1% | at 3.7 µM 6% | [1] -15% | at 11.0 µM 14% | at 33.0 µM 51% | [2] 52%

COC1C=COC2(C)Oc3c(C)c(O)c4c(c3C2=O)/C(=N/C2CCC(O)OC2C)C=C(NC(=O)/C(C)=C\C(=O)C2CC2C(O)C(C)C(O)C(C)C(OC(C)=O)C1C)C4=O (stereo not given)
active: at 100.0 µM 90%
inactive: at 1.2 µM -2% | at 3.7 µM -3% | [1] -16% | at 11.0 µM -2% | at 33.0 µM 10% | [2] 37% | at 50.0 µM 9.3%

CCOC(=O)C(NC(=O)c1ccccc1)(N1CCN(c2cc3c(cc2F)c(=O)c(C(=O)O)cn3C2CC2)CC1)C(F)(F)F (stereo not given)
active: [2] 76% | at 50.0 µM 74.6% | at 100.0 µM 79%
inactive: at 1.2 µM 0% | at 3.7 µM 5% | [1] -7% | at 11.0 µM 14% | at 33.0 µM 47%

CC(O)C(O)C(O)C(/C=N\Nc1ccccc1)=N/Nc1ccccc1 (stereo not given)
active: at 50.0 µM 97.8% | at 100.0 µM 98%
inactive: at 1.2 µM 5% | at 3.7 µM 5% | [1] 19% | at 11.0 µM 10% | at 33.0 µM 63% | [2] 51%
